BH1578 lux ind = quorum light induction in luxS cqsA deficient V. cholerae; activation, % at 18.7 µM; V. cholerae BH1578 lux reporter, luminescence, 6 h; AID 588436; 350,000 compounds, 0.16% hits; in the data active means activation mostly above about 9.7%, no sharp cut-off; inconclusive means no clear call, values can overlap the other calls; inactive means mostly below about 3.7%
Bead autofluor = counter-screen for toxin protease inhibitors: compound fluorescence | compound autofluorescence counterscreen, microsphere flow cytometry; active compounds read high | fluorescence intensity (no concentration beside the values) | 360,000 compounds, 3.1% hits; in the data active means fluorescence intensity above about 16000; inconclusive means no clear call, values can overlap the other calls
Anthrax LF inh2 = anthrax lethal factor protease inhibition; P15917; multiplex microsphere protease cleavage assay, LF; inhibition, % at 10 µM; 360,000 compounds, 0.12% hits; AID 588501; further: plate controls were buffer without enzyme for full effect and enzyme alone for no effect
BoNT A protease = BoNT A light chain protease inhibition. multiplex microsphere protease substrate cleavage, flow cytometry. inhibition, % at 10 µM. 360,000 compounds, 0.17% hits. AID 588499; further: plate controls were buffer without enzyme for full effect and enzyme alone for no effect
BoNT F protease = BoNT F light chain protease inhibition | 360,000 compounds, 0.22% hits | Multiplex microsphere protease cleavage assay, flow cytometry | inhibition, % at 10 µM | AID 588497; in the data active means inhibition above about 35%, passing the limit was not always enough; inconclusive means no clear call, values can overlap the other calls; further: plate controls were buffer without enzyme for full effect and enzyme alone for no effect
BJeLR lethal = kills HRASV12-expressing BJeLR cells | BJeLR (HRASV12) viability, CellTiter-Glo ATP luminescence, 48 h | inhibition, % (concentration not given with the values) | 300,000 compounds, 0.17% hits | AID 1554; in the data active means inhibition above about 50%; inconclusive means no clear call, values can overlap the other calls
* hit, by the source's call; i = inactive; ? = inconclusive; / = no result shown. Rows were chosen to be rich in hits. Some 3.7% of all compounds tested hit in one or more screens of this group. Unless noted, no stated cut-off is given here; in the data, active means inhibition above about 30%; inconclusive means no clear call, values can overlap the other calls; inactive means below that.

SMILES	BH1578 lux ind	Bead autofluor	Anthrax LF inh2	BoNT A protease	BoNT F protease	BJeLR lethal
COc1ccc(C(=O)NCC(=O)OCC(=O)N2CC(C)CC(C)C2)cc1 (stereo not given)	i	17297*	3.0	-19.5	-388.6	3.1
COc1ccccc1CNC(=O)Nc1nc(C(N)CCc2ccccc2)cs1 (stereo not given)	-0.8	3873	-2.1	-0.1	-12.9	/
COCCn1c(Cc2ccccc2)nnc1SCC(=O)N(C)C	-0.2	21939*	1.0	1.3	2.2	2.7
CCCC(=O)N1CCC1(C)C(=O)NS(=O)(=O)c1cc2c(cc1C)CCCS2(=O)=O (stereo not given)	-0.4	4030	1.7	-1.0	-2.4	/
Cc1ccc2c(c1)CCCN2C(=O)c1cccs1	2.4	20191*	1.5	-1.8	-4.2	6.6
COC(=O)c1cc(OC)c(OC)cc1NC(=S)N1CCC(C(N)=O)CC1	i	17588*	-3.0	-4.5	-6.0	3.7
CC1CCC(NC(=O)c2nn(C)c(=O)c3ccccc23)CC1 (stereo not given)	i	3083	-3.1	-0.7	-7.8	/
O=C1c2ccccc2C(=O)c2c([N+](=O)[O-])ccc(O)c21	i	3556	6.2	0.7	?	/
Cc1cc(C)nc(N2CCC(C(=O)NC3CCCc4ccccc43)CC2)n1 (stereo not given)	i	19820*	0.5	6.3	8.0	0.4
Cc1c(C)c2cc(Cl)c(O)c(CN(C)C)c2oc1=O	-0.2	5660	-6.0	-0.4	3.5	4.1
C=CCNC(=O)c1ccc(C(=O)c2ccccc2)cc1	i	23162*	-0.2	-0.3	1.7	-21.8
COc1ccc(C(=O)Nn2cnnc2)c(OC)c1	i	21828*	0.2	1.0	0.1	-6.5
O=C(Nc1cccc2ccccc12)/C(=C/c1ccc([N+](=O)[O-])cc1)NC(=O)c1ccccc1	/	7715	18.4	34.1*	25.0	-11.2
Cn1c(/N=C(\N)c2ccccc2)nc2ccccc21	i	2925	-10.4	-0.7	-10.8	/
C=C1C(=O)C=C2CN(C(=O)c3ccccc3)[C@@](Cc3ccc(F)cc3)(C(=O)OC)[C@@H]12	i	3239	-5.2	-0.3	-4.8	107.4*
COc1ccccc1NC(=O)c1nnn(CC(=O)Nc2cccc(SC)c2)c1N	3.8	22055*	-0.3	1.2	-3.3	6.2
C(=C\c1ccccc1)/C=N/n1cnnc1	-5.9	24268*	-0.8	-0.9	-3.3	-0.5
CC(=O)/C(=N/Nc1cccc(Cl)c1)N1CCOCC1	i	3783	0.8	-0.1	-12.1	5.8
COc1ccc(-c2cc(C(=O)NCc3ccc(F)cc3)[nH]n2)c(C)c1	i	2777	-4.8	0.4	-8.6	/
CCOC(=O)c1cnc(SC2CC(=O)N(c3ccc(C)cc3)C2=O)nc1N (stereo not given)	i	24081*	0.4	-2.5	-4.8	4.3
O=C(CN1CCN(c2nc(-c3ccc(F)cc3)cs2)CC1)NCc1ccc2c(c1)OCO2	-0.1	23682*	-2.1	-0.4	-2.3	9.6
Cc1cc(C)n(CC(=O)N2CCc3ccccc32)c(=O)c1C#N	-0.2	3681	0.2	-1.8	-4.6	1.8
CC(=O)C1=C(C)Nc2ncnn2C1c1ccccc1Cl (stereo not given)	-3.6	10411	-0.9	1.0	1.3	-3.7
O=C(O)c1ccc(N2C(=O)CC(N3CCN(c4ccc(Cl)cc4)CC3)C2=O)cc1 (stereo not given)	2.3	3771	-8.6	0.1	?	3.1
O=C(Nc1ccc2c(c1)OCCO2)C1c2ccccc2OCC(=O)N1CCc1ccccc1 (stereo not given)	/	5445	-3.4	0.1	-2.7	/
SMILES	BH1578 lux ind	Bead autofluor	Anthrax LF inh2	BoNT A protease	BoNT F protease	BJeLR lethal
Cc1ccc(OCCOCCNC(C)C)c(Br)c1	i	2340	0.7	-0.1	-5.6	-8.9
CCc1cccc2c(C(=O)CSc3nnc(-c4ccoc4C)n3C)c[nH]c12	i	22498*	-3.6	2.6	1.2	-12.1
CCOc1ccc(NC(=O)C2CCN(C(=O)NCc3ccccc3)CC2)cc1	-5.9	22864*	-1.9	1.6	0.1	4.0
Cc1cccc(S(=O)(=O)c2c(N)n(/N=C/c3ccccc3)c3nc4ccccc4nc23)c1	i	16348*	-0.4	-0.5	-1.6	9.0
CCOc1ccc(N(CCC#N)S(=O)(=O)c2ccc(OC)cc2)cc1	-2.5	20566*	-10.8	6.6	5.4	-6.6
CC1(C(=O)NS(=O)(=O)c2cccc(C#N)c2)CCN1C(=O)Cc1ccc(Cl)cc1Cl (stereo not given)	i	3583	-0.5	0.0	-4.9	/
COc1ccc(C=C2c3ccccc3C(=O)c3ccccc32)c(OC)c1	-0.7	4419	-7.0	-3.3	?	53.5*
COCCNC(=O)C1CCCN(C(=O)Cc2ccc(F)cc2)CC1 (stereo not given)	i	3542	-2.0	-0.8	-1.9	/
O=C1CCC2c3[nH]c4ccccc4c3CCN12 (stereo not given)	i	3503	4.7	0.1	-7.2	/
CCOC(=O)CC1=C(C(=O)OCC)C2(C(=O)Nc3ccccc32)C(C#N)=C(N)O1 (stereo not given)	i	4337	-1.3	-1.3	1.4	3.4
CN(C)CCCNc1nc2cc(-c3cnn(C)c3)sc2c(=O)n1C	i	2923	-4.1	-0.1	-3.9	/
COc1ccc(CN(CC2CCCO2)C(=O)CN2C(=O)C(C)Oc3ccc(C)cc32)cc1OC (stereo not given)	i	3865	0.2	0.2	-3.4	-1.3
O=C(N1CCN(c2ccccc2)CC1)C(F)(F)C(F)(F)F	i	19895*	-4.1	0.5	-0.2	0.1
CCOC(=O)c1[nH]c2ccccc2c1NC(=O)c1nonc1C	i	21361*	-2.4	?	3.0	-2.2
O=C(Nc1cccnc1)c1ccccc1-c1nc(-c2ccccc2F)no1	-0.1	21936*	-7.5	2.6	4.3	-5.2
O=CNc1cc(-c2ccoc2)cn2c(-c3ccc(F)cc3)cnc12	0.2	4478	-0.9	0.7	3.1	/
CC1(C)Cc2ccccc2-c2nnc(-c3ccccc3)n21	i	22143*	3.4	2.3	1.1	1.8
NC(c1ccc(F)c(F)c1)c1nc(-c2cc(F)cc(F)c2)cs1 (stereo not given)	-0.5	3517	-1.7	0.1	-5.7	/
CCCC(=O)Nc1ccc(Sc2ccc([N+](=O)[O-])cc2)cc1	-0.1	3391	-7.6	-0.6	-1.7	3.8
O=C1NC[C@H](CCCCN2C[C@H](Cc3ccccc3)N(CCC3CCCCC3)C(=O)C2=O)N(CCc2ccc(O)cc2)C1=O	/	4163	1.9	-0.3	0.5	/
COc1ccc2c(c1)CCC1C2=NN(/C(C)=C\C(C)=O)C1c1ccc(F)cc1 (stereo not given)	/	34486*	?	?	?	4.1
COc1ccc(Cl)cc1NC(=O)Nn1cnnc1	-14.3	16503*	-2.2	-0.5	-2.5	-1.9
CCn1c(=O)c2ccccc2n2c(SCC(=O)NCc3cccs3)nnc12	-3.8	23072*	-1.3	-1.8	-3.7	-5.4
Cc1cccc(-c2cnc(C(O)Cc3ccccc3)[nH]2)c1 (stereo not given)	i	2968	-6.3	-0.3	-0.3	/
CCOC(=O)c1cccnc1SCC(=O)NCc1ccccc1	-0.2	19817*	-1.9	0.7	0.6	8.3

From PubChem
